Jurkat NFkB inh: lowers PMA/ionomycin-induced NF-kB signal in Jurkat cells | 330,000 tested, 0.53% active | inhibition, % at 4 µM | PMA/ionomycin-induced NF-kB luciferase reporter, luminescence; in the data active = inhibition above about 50%
Gli-Sufu antag: antagonists of Gli-Sufu signaling; AID 588413; Sufu-KO-LIGHT fibroblasts, Gli luciferase reporter luminescence; 340,000 tested, 0.74% active; inhibition, % at 5 µM;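 active = inhibition above about 55%, limit read from the data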
Mdm2 MdmX PPI: inhibitors of human Mdm2/MdmX interaction; SaOS-2 split-luciferase Mdm2/MdmX complementation, luminescence; inhibition, % at 8 µM; AID 485346; O15151+Q00987; 330,000 tested, 3% active;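 active = inhibition of at least 50% at 8 µM in the primary screen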
Target sequence (O15151 whole entry, looked up): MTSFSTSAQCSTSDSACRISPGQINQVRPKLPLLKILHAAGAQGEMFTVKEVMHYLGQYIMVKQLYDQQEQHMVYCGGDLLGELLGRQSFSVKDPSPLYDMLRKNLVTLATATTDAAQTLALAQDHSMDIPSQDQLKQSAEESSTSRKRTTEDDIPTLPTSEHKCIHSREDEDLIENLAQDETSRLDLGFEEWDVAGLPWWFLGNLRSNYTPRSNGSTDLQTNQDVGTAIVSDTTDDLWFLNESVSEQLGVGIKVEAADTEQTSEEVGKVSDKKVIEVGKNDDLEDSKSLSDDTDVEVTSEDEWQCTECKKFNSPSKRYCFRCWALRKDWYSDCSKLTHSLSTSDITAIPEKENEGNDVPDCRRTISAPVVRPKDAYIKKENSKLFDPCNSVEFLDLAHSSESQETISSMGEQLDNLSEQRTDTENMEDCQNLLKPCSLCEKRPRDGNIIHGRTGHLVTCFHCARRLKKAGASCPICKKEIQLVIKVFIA
Target sequence (Q00987 whole entry, looked up): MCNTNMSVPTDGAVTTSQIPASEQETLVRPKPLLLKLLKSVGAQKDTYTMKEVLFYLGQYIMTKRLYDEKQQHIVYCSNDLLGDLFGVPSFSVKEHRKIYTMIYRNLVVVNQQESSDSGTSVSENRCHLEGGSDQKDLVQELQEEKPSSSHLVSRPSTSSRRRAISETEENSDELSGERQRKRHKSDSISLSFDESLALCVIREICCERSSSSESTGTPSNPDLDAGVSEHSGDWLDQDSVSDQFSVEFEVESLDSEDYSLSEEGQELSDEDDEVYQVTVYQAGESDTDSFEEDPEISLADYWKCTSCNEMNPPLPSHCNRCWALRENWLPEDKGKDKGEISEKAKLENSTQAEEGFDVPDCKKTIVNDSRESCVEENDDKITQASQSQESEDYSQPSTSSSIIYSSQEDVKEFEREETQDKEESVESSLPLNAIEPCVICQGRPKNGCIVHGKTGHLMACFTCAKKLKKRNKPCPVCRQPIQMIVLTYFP
KLF5 inhibitor: inhibitors of KLF5 expression; DLD-1 KLF5 promoter-luciferase reporter, luminescence; inhibition, % at 5 µM; 290,000 tested, 0.23% active;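 active = inhibition above a per-plate limit of that plate's mean compound inhibition plus 3 SD, cut at about 60% in these data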;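 also: higher means less KLF5 promoter-driven luciferase light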
aSyn UTR inh: 5' untranslated region of α-synuclein, MLPCN primary screen. AID 1813. 300,000 tested, 0.82% active. inhibition, % (tested at 7.5 µM). alpha-synuclein 5'UTR reporter, inhibitor activity; in the data active = inhibition above about 60%;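 also: H4 neuroglioblastoma cells stably carrying SNCA 5'UTR luciferase fusion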
697 NFkB inh: lowers PMA/ionomycin-induced NF-kB signal in 697 B cells; 697 B-cell NF-kB luciferase reporter, 16 h; inhibition, % at 4 µM; 330,000 tested, 0.33% active; AID 435022; in the data active = inhibition above about 35%
Mdm2-MdmX conf: human Mdm2/MdmX binding inhibition, confirmed | 10,000 tested, 55% active | shares compounds with Mdm2 MdmX PPI | luminescent assay | inhibition, % at 8 µM | AID 489028; in the data active = inhibition above about 40%
Full FLuc ctr: full-length luciferase inhibition in Mdm2/MdmX counter-screen | shares compounds with Mdm2 MdmX PPI | SaOS-2 full-length luciferase counterscreen, luminescence | inhibition, % at 8 µM | 6,200 tested, 77% active | AID 504607;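 active = mean inhibition at 8 µM reaching about 37%, which flags the compound as non-specific, limit read from the data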;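 also: p53-null SaOS-2 cells with luciferase driven by a doxycycline-inducible promoter; compound on cells about two nights before reading with doxycycline added after day one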
Of the large screens only hits and unclear results are named; the others gave an inactive call (follow-up assays come after a bar, where shown). Hits are enriched below; roughly 4.1% of the tested compounds scored in any of these assays.

O=C(Cn1ncc(Cl)c(Cl)c1=O)NC(=O)NC1CCCCC1	Mdm2 MdmX PPI 100 (no result: KLF5 inhibitor, aSyn UTR inh) | Mdm2-MdmX conf 97 | Full FLuc ctr 50
COc1ccccc1CCNC(C)CCc1ccc(O)cc1 (stereo not given)	none
CCC(C)C(Nc1ncnc2scc(-c3ccccc3)c12)C(=O)O (stereo not given)	none
O=C(Cn1nnc(-c2ccccc2NC(=O)c2ccco2)n1)Nc1ccccc1	Mdm2 MdmX PPI 76 | Mdm2-MdmX conf 41 | Full FLuc ctr 64
O=C(CS(=O)(=O)c1ccccc1)Nc1ccc(Cl)cn1	none
Cn1c(SCC(=O)Nc2ccc(F)cc2)nc2c([nH]c3ccccc32)c1=O	Mdm2 MdmX PPI 91 | Mdm2-MdmX conf 46 | Full FLuc ctr 90
COc1cc(/C=N/NC(N)=O)ccc1OCC(=O)Nc1cc(C)c(C)cc1Br	Mdm2 MdmX PPI 81.4 | Mdm2-MdmX conf 49.5 | Full FLuc ctr 105.6
COC(=O)c1ccc(C(=O)Nc2cc(Cl)ccc2Cl)cc1NC(=O)c1ccc(N(C)C)cc1	Mdm2 MdmX PPI 70 | Mdm2-MdmX conf inactive
O=C(CCN1C(=O)/C(=C/c2ccc(Cl)cc2)SC1=S)NC1C=CS(=O)(=O)C1 (stereo not given)	Mdm2 MdmX PPI 59 | Mdm2-MdmX conf inactive
O=C(NC(c1ccccc1)c1cc(Cl)c2cccnc2c1O)c1cccnc1 (stereo not given)	Mdm2 MdmX PPI 82.9, aSyn UTR inh 99.7 (no result: Gli-Sufu antag) | Mdm2-MdmX conf 88.8 | Full FLuc ctr inactive
COC(=O)c1ccccc1S(=O)(=O)N1CCC(C(=O)OCc2cccc(OC)c2OC)CC1	none (no result: KLF5 inhibitor)
CCOC(=O)C(N)CSC1CC(=O)N(CCc2ccccc2)C1=O (stereo not given)	none
CC(C)C[C@@H](CO)N1CCN(Cc2cccc(C#N)c2)CCC1=O	none
N/C(Cc1ccc(Cl)cc1)=N\OC(=O)c1ccc2ccccc2c1	Mdm2 MdmX PPI 99 | Mdm2-MdmX conf inactive
COC(=O)c1ccc(COC(=O)c2ccc(SC)cc2OC)cc1	none
Nc1ncnc(NC2CCS(=O)(=O)C2)c1[N+](=O)[O-] (stereo not given)	none
CCOC(=O)[C@H]1[C@H]2COc3ccc(C)cc3[C@@H]2N2C(=O)c3ccc(C)cc3NC(=O)[C@@]12C	none (no result: KLF5 inhibitor, aSyn UTR inh)
Nc1c2nc(-c3ccccc3)[nH]c(=O)c2nc(=O)n1-c1ccccc1	Mdm2 MdmX PPI 62.7 | Mdm2-MdmX conf inactive
COc1ccc(C(=O)OCC(=O)NCc2ccc3c(c2)OCO3)cc1S(=O)(=O)N1CCOCC1	none (no result: KLF5 inhibitor, aSyn UTR inh)
CC(C)C(=O)COc1c2occc2cc2ccc(=O)oc12	none (no result: KLF5 inhibitor, aSyn UTR inh)
Cc1ccc2nsnc2c1NC(=O)Cc1ccc(Cl)cc1	none
Cc1c(C(=O)OCC(=O)N(C)CC(=O)Nc2ccc(F)cc2)oc2ccccc12	none (no result: KLF5 inhibitor, aSyn UTR inh)
CCOC(=O)COc1cccc2c(=O)n(CC(=O)N3CCC(C)CC3)ccc12	none
O=[N+]([O-])c1ccc(Sc2nnnn2-c2ccccc2)c(Cl)c1	none
Cn1cccc1C(=O)Nc1nc(-c2ccccn2)cs1	none
Cc1cc(Nc2nc3ccccc3nc2Cl)n(-c2ccccc2)n1	Mdm2 MdmX PPI 64 | Mdm2-MdmX conf 59 | Full FLuc ctr 41
Cn1cnc(S(=O)(=O)NC2CCN(Cc3c(F)cccc3Cl)CC2)c1	none
NC(=O)c1ccsc1NC(=O)CS(=O)(=O)c1ccc(F)cc1	none (no result: KLF5 inhibitor)
CC(OC(=O)/C=C/c1ccccc1)C(=O)Nc1cccc(C#N)c1 (stereo not given)	Mdm2 MdmX PPI 55.8 (no result: KLF5 inhibitor) | Mdm2-MdmX conf 58.2 | Full FLuc ctr 95.2
CCOC(=O)c1c(NC(C)=O)sc2c(OCC(O)CNC(C)(C)C)c(Br)ccc12 (stereo not given)	Mdm2 MdmX PPI 100 | Mdm2-MdmX conf 100 | Full FLuc ctr 54
CCN(c1ccc(OC)cc1)c1ncnc2nc[nH]c12	Mdm2 MdmX PPI 63 | Mdm2-MdmX conf 66 | Full FLuc ctr 36
CCN(Cc1ccccc1)S(=O)(=O)c1ccc(C(=O)N(CCCN(C)C)c2nc3cc4c(cc3s2)OCO4)cc1	Mdm2 MdmX PPI 73 | Mdm2-MdmX conf inactive
CCCC(=O)NC(c1ccco1)c1cc(Cl)c2cccnc2c1O (stereo not given)	Mdm2 MdmX PPI 65.5 | Mdm2-MdmX conf 46.0 | Full FLuc ctr inactive
O=C(CCN1CCCC1=O)NC1CCCc2c1cnn2-c1ccccc1F (stereo not given)	none

Screens from PubChem BioAssay.
